In PubChem BioAssay (EPA / NIEHS):
Results filed as inconclusive are left out. The source made the active and inactive calls. The calls were made as follows, unless noted: active = hit-call score of the fitted dose curve at least 0.9, where 1 is the maximum; inactive = score below 0.9.

Experiments:
[1] = read-out: Interleukin-8 (IL8), CXCL8 (gene 3576); experiment: BSK_3C_IL8: BioMAP Diversity Plus: 3C Assay for Interleukin-8 (IL8) Biomarker Activity (AID 2283020); details: primary human endothelial cells (HUVEC); actives raise or lower the signal
Method in brief: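 Primary human umbilical vein endothelial cells (3C system) were exposed to test chemical for 24 h, then IL-8 was quantified by ELISA. Responses were fitted bidirectionally against DMSO vehicle as baseline.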

[2] = biological target: human Vitamin D Receptor (VDR), VDR (gene 7421) (UniProt P11473); experiment: ATG_VDR_TRANS: Attagene TRANS-FACTORIAL HepG2 Assay for human Vitamin D Receptor (VDR) (AID 2283022; active = hit-call score of the fitted dose curve at least 0.9, where 1 is the maximum)
Chain of human Vitamin D Receptor (VDR), VDR (gene 7421) (P11473 whole entry, looked up): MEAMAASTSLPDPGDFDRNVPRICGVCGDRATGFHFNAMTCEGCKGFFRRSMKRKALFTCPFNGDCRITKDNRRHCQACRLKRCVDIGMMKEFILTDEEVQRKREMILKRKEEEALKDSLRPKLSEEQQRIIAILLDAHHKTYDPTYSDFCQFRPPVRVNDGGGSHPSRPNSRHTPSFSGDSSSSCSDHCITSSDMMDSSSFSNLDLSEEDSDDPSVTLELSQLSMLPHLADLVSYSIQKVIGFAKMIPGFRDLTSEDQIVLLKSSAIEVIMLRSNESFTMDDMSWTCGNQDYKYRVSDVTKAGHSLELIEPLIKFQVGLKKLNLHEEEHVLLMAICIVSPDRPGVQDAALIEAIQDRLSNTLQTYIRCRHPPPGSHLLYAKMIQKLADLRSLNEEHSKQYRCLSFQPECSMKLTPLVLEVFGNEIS
Method in brief: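 Multiplexed TRANS reporter in HepG2; 24 h treatment; reporter mRNA by RT-PCR plus capillary electrophoresis; upregulation scored relative to DMSO.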

[3] = BSK_3C_SRB: Viability Assessment in the BioMAP Diversity Plus: 3C Assay (AID 2283023); details: primary human endothelial cells (HUVEC);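 also: fitted both ways against DMSO so a hit may be signal rise or drop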
Method in brief: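 Overt cytotoxicity is gauged in parallel confluent HUVEC cultures by SRB total-protein staining at the time of biomarker measurement, 24 h after dosing. Gain or loss of signal is fitted versus DMSO.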

[4] = read-out: Matrix Metallopeptidase 1 (MMP1), MMP1 (gene 4312); experiment: BSK_BE3C_MMP1: BioMAP Diversity Plus: BE3C Assay for Matrix Metallopeptidase 1 (MMP1) Biomarker Activity (AID 2283024); details: primary human bronchial epithelial cells; actives raise or lower the signal
Method in brief: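 Primary human bronchial epithelial cells were dosed with test chemicals, and MMP1 levels were measured by ELISA 24 h later. Data were fitted bidirectionally against DMSO as the negative control and activity baseline.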

[5] = BSK_3C_Vis: BioMAP Diversity Plus: 3C Assay for Morphology Visualization (AID 2283025); details: primary human endothelial cells (HUVEC);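 also: fitted both ways so gain or loss versus DMSO counts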
Method in brief: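 Human umbilical vein endothelial cells in the 3C system were imaged by light microscopy 24 h after chemical dosing to record cell morphology. Activity was fitted bidirectionally against DMSO as negative control and baseline; the endpoint serves as a background control.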

[6] = read-out: Pselectin, SELP (gene 6403); experiment: BSK_4H_Pselectin: BioMAP Diversity Plus: 4H Assay for Pselectin Biomarker Activity (AID 2283026); details: primary human endothelial cells (HUVEC); actives raise or lower the signal
Method in brief: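 Primary human umbilical vein endothelial cells were exposed to test chemical for 24 h, then cell-surface P-selectin was quantified by ELISA. Activity was fitted bidirectionally against DMSO as negative control and baseline.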

[7] = BSK_4H_SRB: Viability Assessment in the BioMAP Diversity Plus: 4H Assay (AID 2283027); details: primary human endothelial cells (HUVEC);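 also: cells exposed to compound for 24 h before staining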;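 as to AC50: curves fitted both ways versus DMSO so AC50 may be loss or gain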
Method in brief: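 Human umbilical vein endothelial cells, 24 h after chemical dosing; total protein measured by 0.1% sulforhodamine B staining after 10% TCA fixation, read at 560 nm. Bidirectional fitting against DMSO.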

[8] = BSK_BE3C_SRB: Viability Assessment in the BioMAP Diversity Plus: BE3C Assay (AID 2283028); details: primary human bronchial epithelial cells;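 as to AC50: fitted both ways so AC50 may mark signal gain or loss versus DMSO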
Method in brief: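 SRB total-protein staining (0.1%, after TCA fixation) of chemically dosed human bronchial epithelial primary cells at 24 h; DMSO serves as the negative control for bidirectional curve fitting.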

[9] = read-out: Thrombomodulin, THBD (gene 7056); experiment: BSK_3C_Thrombomodulin: BioMAP Diversity Plus: 3C Assay for Thrombomodulin Biomarker Activity (AID 2283029); details: primary human endothelial cells (HUVEC); actives raise or lower the signal
Method in brief: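 Primary human umbilical vein endothelial cells (3C system) were exposed to chemical for 24 h, then thrombomodulin levels were measured by ELISA. Activity was fitted bidirectionally against the DMSO negative control as baseline.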

[10] = read-out: Urokinase-type plasminogen activator receptor (uPAR), PLAUR (gene 5329); experiment: BSK_4H_uPAR: BioMAP Diversity Plus: 4H Assay for Urokinase-type plasminogen activator receptor (uPAR) Biomarker Activity (AID 2283030); details: primary human endothelial cells (HUVEC); actives raise or lower the signal
Method in brief: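 Endpoint derived via bidirectional curve fitting against DMSO baseline; readout was ELISA detection of uPAR on umbilical vein endothelial cells at 24 h post-treatment, with SRB-stained parallel cultures assessing cytotoxicity.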

[11] = read-out: Vascular endothelial growth factor receptor 2 (Homo sapiens) (UniProt P35968); experiment: BSK_4H_VEGFRII: BioMAP Diversity Plus: 4H Assay for Vascular endothelial growth factor receptor 2 (VEGFR2) Biomarker Activity (AID 2283031); details: primary human endothelial cells (HUVEC); actives raise or lower the signal
Method in brief: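 In this multiplexed HUVEC system, biomarker ELISA was performed after 24 h chemical exposure. Parallel SRB staining (TCA fixation, 560 nm) tracked cytotoxicity; DMSO served as baseline.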

[12] = read-out: Human Leukocyte Antigen - DR isotype (HLADR), HLA-DRA (gene 3122); experiment: BSK_BE3C_HLADR: BioMAP Diversity Plus: BE3C Assay for Human Leukocyte Antigen - DR isotype (HLADR) Biomarker Activity (AID 2283032); details: primary human bronchial epithelial cells; actives raise or lower the signal
Method in brief: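 Human primary bronchial epithelial cells in the BE3C system were exposed to chemicals for 24 h, after which HLA-DR levels were quantified by ELISA. Activity was fitted bidirectionally, gain or loss of signal, against DMSO as negative control and baseline.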

[13] = read-out: Vascular cell adhesion molecule 1 (VCAM1), VCAM1 (gene 7412); experiment: BSK_4H_VCAM1: BioMAP Diversity Plus: 4H Assay for Vascular cell adhesion molecule 1 (VCAM1) Biomarker Activity (AID 2283033); details: primary human endothelial cells (HUVEC); actives raise or lower the signal
Method in brief: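 Primary human umbilical vein endothelial cells were exposed to chemicals for 24 h, after which VCAM-1 was quantified by ELISA. Responses were fitted bidirectionally against DMSO as negative control and activity baseline.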

[14] = read-out: Interferon-gamma inducible Protein 10 (IP10), CXCL10 (gene 3627); experiment: BSK_BE3C_IP10: BioMAP Diversity Plus: BE3C Assay for Interferon-gamma inducible Protein 10 (IP10) Biomarker Activity (AID 2283034); details: primary human bronchial epithelial cells; actives raise or lower the signal
Method in brief: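 Human primary bronchial epithelial cells were exposed to chemicals for 24 hours, after which IP-10 levels were measured by ELISA. Data were fitted bidirectionally against DMSO, which served as the negative control and activity baseline.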

[15] = read-out: Monokine induced gamma interferon (MIG), CXCL9 (gene 4283); experiment: BSK_BE3C_MIG: BioMAP Diversity Plus: BE3C Assay for Monokine induced gamma interferon (MIG) Biomarker Activity (AID 2283035); details: primary human bronchial epithelial cells; actives raise or lower the signal
Method in brief: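 Primary human bronchial epithelial cells treated for 24 h; MIG levels measured by ELISA, fitted bidirectionally versus DMSO. Parallel SRB total-protein staining assessed cytotoxicity.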

[16] = read-out: Transforming growth factor beta 1 (TGFb1), TGFB1 (gene 7040); experiment: BSK_BE3C_TGFb1: BioMAP Diversity Plus: BE3C Assay for Transforming growth factor beta 1 (TGFb1) Biomarker Activity (AID 2283036); details: primary human bronchial epithelial cells; actives raise or lower the signal
Method in brief: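 Human primary bronchial epithelial cells (BE3C system) were dosed with chemical and TGF-b1 levels measured by ELISA at 24 h. Activity was fitted bidirectionally relative to DMSO negative control as baseline.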

[17] = read-out: Plasminogen activator inhibitor-1 (PAI1), SERPINE1 (gene 5054); experiment: BSK_BE3C_PAI1: BioMAP Diversity Plus: BE3C Assay for Plasminogen activator inhibitor-1 (PAI1) Biomarker Activity (AID 2283037); details: primary human bronchial epithelial cells; actives raise or lower the signal
Method in brief: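 Human primary bronchial epithelial cells were exposed to chemical for 24 h, then PAI-1 was quantified by ELISA. Activity was fitted bidirectionally relative to the DMSO negative control baseline.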

[18] = read-out: urokinase plasminogen activator (uPA), PLAU (gene 5328); experiment: BSK_BE3C_uPA: BioMAP Diversity Plus: BE3C Assay for urokinase plasminogen activator (uPA) Biomarker Activity (AID 2283038); details: primary human bronchial epithelial cells; actives raise or lower the signal
Method in brief: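 Using confluent primary human lung bronchial epithelial cultures, we dosed chemicals, waited 24 h, then ran a uPA ELISA, fitting bidirectionally against DMSO.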

[19] = read-out: Urokinase-type plasminogen activator receptor (uPAR), PLAUR (gene 5329); experiment: BSK_BE3C_uPAR: BioMAP Diversity Plus: BE3C Assay for Urokinase-type plasminogen activator receptor (uPAR) Biomarker Activity (AID 2283039); details: primary human bronchial epithelial cells; actives raise or lower the signal
Method in brief: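 Primary human bronchial epithelial cells were dosed with chemical and harvested 24 h later; uPAR was quantified by ELISA. Activity was fitted bidirectionally against DMSO as negative control and baseline.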

[20] = read-out: Monokine induced gamma interferon (MIG), CXCL9 (gene 4283); experiment: BSK_3C_MIG: BioMAP Diversity Plus: 3C Assay for Monokine induced gamma interferon (MIG) Biomarker Activity (AID 2283021); details: primary human endothelial cells (HUVEC); actives raise or lower the signal
Method in brief: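 Primary human umbilical vein endothelial cells in the 3C system were exposed to chemical for 24 h, after which MIG was quantified by ELISA. Activity was fitted bidirectionally against DMSO as negative control and baseline.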

Measured: AC50

CCN(CC)c1ccccc1
inactive: [1] | [2] | [3] | [4] | [5] | [6] | [7] | [8] | [9] | [10] | [11] | [12] | [13] | [14] | [15] | [16] | [17] | [18] | [19]

CCC1(c2ccccc2)C(=O)N=C(O)NC1=O (stereo not given)
inactive: [1] | [2] | [3] | [5] | [6] | [7] | [8] | [9] | [10] | [11] | [12] | [13] | [14] | [15] | [16] | [17] | [18] | [19]

CC(O)C(F)(F)C(F)(F)F (stereo not given)
inactive: [1] | [2] | [3] | [4] | [6] | [7] | [8] | [9] | [10] | [12] | [13] | [14] | [15] | [17] | [18] | [19]

COC(=O)C(F)(F)C(F)(F)OC(F)(C(F)(F)F)C(F)(F)OC(F)=C(F)F (stereo not given)
inactive: [1] | [2] | [3] | [6] | [7] | [8] | [9] | [10] | [11] | [12] | [13] | [14] | [15] | [17] | [18] | [19]

CCCCCCCc1ccc(O)cc1
active: [1] 38.1 µM | [3] 39.2 µM | [5] 22.3 µM | [6] 30.9 µM | [7] 36.1 µM | [8] 38.1 µM | [10] 38.4 µM | [12] 32.1 µM | [13] 35.1 µM | [14] 35 µM | [15] 37.6 µM | [16] 37.3 µM | [17] 39.3 µM | [18] 39.1 µM | [19] 39.3 µM
inactive: [2] | [9]

[N-]=[N+]=[N-]
inactive: [1] | [20] | [3] | [5] | [7] | [8] | [9] | [10] | [12] | [13] | [14] | [15] | [16] | [17] | [18] | [19]

O=P1(N(CCCl)CCCl)NCCCO1 (stereo not given)
inactive: [1] | [2] | [3] | [4] | [5] | [6] | [7] | [8] | [9] | [10] | [11] | [12] | [13] | [14] | [15] | [16] | [17] | [18] | [19]

CCOP(=S)(OCC)SCS(=O)(=O)CC
inactive: [1] | [2] | [3] | [4] | [5] | [6] | [7] | [8] | [9] | [10] | [11] | [12] | [13] | [14] | [15] | [16] | [17] | [18] | [19]

CC(O)C#N (stereo not given)
inactive: [2]

Oc1ccc(I)cc1
inactive: [2]

Nc1ccc(Sc2ccc(N)cc2)cc1
inactive: [2]

CCCCN(CC)C(=O)SCCC
inactive: [2]

CCOC(=O)c1ccccc1N
inactive: [2]

O=P(OCC(Br)CBr)(OCC(Br)CBr)OCC(Br)CBr (stereo not given)
active: [1] 17.4 µM | [3] 10.3 µM | [4] 3.88 µM | [5] 12.4 µM | [7] 1.54 µM | [13] 3.69 µM
inactive: [8] | [9] | [10] | [12] | [14] | [15] | [16] | [17] | [18] | [19]

O=C(O)CF
inactive: [2]

CCCCc1ccccc1
inactive: [1] | [3] | [5] | [6] | [7] | [8] | [9] | [10] | [11] | [12] | [13] | [14] | [15] | [16] | [17] | [18] | [19]

NNC(N)=S
inactive: [2]

Cc1ccc(N)cc1N
inactive: [1] | [3] | [4] | [5] | [6] | [7] | [8] | [9] | [10] | [11] | [12] | [13] | [14] | [15] | [16] | [17] | [18] | [19]

CC(=O)c1ccc(-c2ccccc2)cc1
inactive: [2]

ClC(Cl)c1ccccc1
inactive: [1] | [3] | [5] | [7] | [8] | [9] | [10] | [11] | [12] | [13] | [14] | [15] | [16] | [17] | [18] | [19]
